Screening data: PubChem, several laboratories
TMEM16A act: TMEM16A chloride channel activators or potentiators, primary screen, cell-based, HTS. HEK293 TMEM16A/YFP-H148Q/I152L, iodide quench fluorescence; hits give low values. B-score at 10 µM. actives 0.3% (n = 340,000). AID 623877, 2012;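 active = fluorescence-ratio B-score plate-corrected deviation score at least 3 library SD below zero, with starting fluorescence score within 5 deviations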;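 also: channel opened by trigger with iodide after compound preincubation; score built on the fluorescence ratio of max minus min over baseline; more negative score means more quench and so TMEM16A activation or potentiation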
GPR7 antag: GPR7 receptor antagonists, primary screen, cell-based, fluorescence, single concentration; AID 1861, 2009; inhibition, % at 4.4 µM; GPR7-expressing cells, fluorescence antagonist assay; actives 1.1% (n = 290,000); in the data active = inhibition above about 16%, passing the limit was not always enough;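 also: cells stimulated with the agonist NPW; 0% = agonist with vehicle and 100% = vehicle without agonist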
Kir21 inh: inhibitors of mouse Kir2.1 inward-rectifier potassium channel. Inward rectifier potassium channel 2 (Mus musculus), P35561. HEK293-Kir2.1, FluxOR thallium flux fluorescence; hits give low values. B-score at 10 µM. actives 0.85% (n = 310,000). AID 1672, 2009;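 active = fluorescence ratio B-score at or below minus 3 SD of library scores, with starting-brightness B-score within 2 SD, cut at about -4.2 in these data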;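 also: channel flux triggered by added potassium and thallium sulfate stimulus; B-score of peak minus minimum fluorescence over baseline after thallium stimulus; more negative B-score means stronger Kir2.1 block with less thallium influx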
CHT allo act: CHT positive allosteric modulators, primary screen, cell-based, membrane potential dye, choline EC20; CHT-expressing cells; hits give high values; LV-AA mutant CHT in HEK293 cells; B-score at 10 µM; actives 0.49% (n = 310,000); AID 488977, 2010;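 active = initial fluorescence not abnormally high and integrated response B-score, plate-corrected, over 3 SD above library mean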
CHT inh: inhibitors of human choline transporter CHT | High affinity choline transporter 1 (Homo sapiens), Q9GZV3 | actives 0.86% (n = 310,000) | CHT-expressing cells, membrane potential dye, choline response; hits give low values | B-score at 10 µM;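 active = B-score over 3 SD under the library average, and starting fluorescence ratio not unusually high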;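 also: choline stimulus applied at its EC90 after an EC20 pre-addition; B-score computed on integrated fluorescence ratio after choline addition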
TMEM16A inh: TMEM16A chloride channel inhibitors, primary screen, cell-based, HTS | normalized B-score (activity score, 25-100; higher = stronger inhibition) at 10 µM | actives 1.2% (n = 310,000) | HEK293 TMEM16A/YFP iodide influx fluorescence, ionomycin | Anoctamin-1 (Mus musculus), Q8BHY3;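 active = ratio plate-corrected score three or more library SD toward inhibition, starting fluorescence score within five deviations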;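 also: score derived from kinetic fluorescence span divided by baseline fluorescence per well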
Starred values were filed as active, the others as inactive; i = inactive; nt = no result shown. Sampled rows, rich in hits. Any-hit rate of the full collection: about 3.7%.

SMILES	TMEM16A act	GPR7 antag	Kir21 inh	CHT allo act	CHT inh	TMEM16A inh
CCN1CCN(C(=O)COc2ccc3oc4c(c3c2)CCCC4)CC1	i	nt	nt	nt	nt	nt
CSc1ccc(C(=O)C2CCCN(Cc3cc4ccccc4[nH]3)C2)cc1 (configuration not stated)	i	11.8	-2	i	i	25*
CCN(C(=O)COC(=O)c1cn(C)c2ccccc12)c1ccc(F)cc1	i	nt	nt	nt	nt	nt
COc1ccc(C(=O)O/N=C(/C(N)=O)P(=O)(OC(C)C)OC(C)C)cc1	i	-5.1	-4.63*	i	i	i
OC(CN1CCCCC1)c1c[nH]c2ccccc12 (configuration not stated)	i	4.0	2.46	i	i	i
COC(=O)C1=C(c2ccccc2OCc2ccccc2)C[C@@H]2CC[C@H]1N2C(=O)NCc1ccc(C(C)(C)C)cc1	i	nt	nt	nt	nt	nt
CCOC(=O)c1c(N)n(CCCOC(=O)c2ccco2)c2nc3ccccc3nc12	i	-6.2	-0.9	i	i	i
Oc1ccc(C2NCc3ccccc3-n3cccc32)cc1Cl (configuration not stated)	i	2.9	-8.87*	i	i	i
O=S(=O)(c1ccc(Cl)cc1)N1CCCC1c1cccnc1 (configuration not stated)	i	0.2	-5.18*	i	i	i
CN1C(=O)NC(=O)/C(=C\C=C\c2ccccc2[N+](=O)[O-])C1=O	nt	-1.8	0.13	i	i	25*
CCCCCn1c(=O)c(C(=O)Nc2cnccn2)c(O)c2ccccc21	-6.48*	3.0	-0.18	i	i	i
COc1ccc(CCNCc2c(OC)ccc3ccccc23)cc1	i	18.6	-10.9*	i	i	i
COc1ccc(C(=O)NC(=S)N2C[C@H]3C[C@H](C2)c2cccc(=O)n2C3)cc1	i	-5.2	-0.23	i	i	i
CNc1cc(Cl)c2nonc2c1[N+](=O)[O-]	i	51.1*	-6.57*	nt	nt	nt
CCN(CC)S(=O)(=O)N1CCC(C(=O)N2CCC3(CC2)OCCO3)CC1	i	-3.4	-1.22	i	i	i
CC(C)N(C(=O)CCl)c1ccccc1	i	nt	nt	nt	nt	nt
CC(O)(CS(=O)(=O)c1ccccc1)C(=O)Nc1cccc(C(F)(F)F)c1 (configuration not stated)	i	-9.0	-0.89	i	i	i
ClC1=C(Cl)C2(Cl)C3C(Cl)C=CC3C1(Cl)C2(Cl)Cl (configuration not stated)	-15.6*	nt	nt	nt	nt	nt
CCOc1cc(CNCCc2c[nH]c3ccccc23)cc(Cl)c1OC	i	1.3	-5.6*	i	i	i
CCC(=NCCCN(CC)CC)c1c(O)n(C2CCCCC2)c(=O)[nH]c1=O	i	-0.4	-1.05	i	i	100*
CC1(C)C[C@H]2C=C(C=O)[C@]3(C=O)C[C@]3(C)[C@H]2C1	i	3.7	-8.19*	i	i	100*
O=[N+]([O-])c1cccc2c([N+](=O)[O-])cccc12	i	nt	nt	nt	nt	nt
O=S(=O)(c1ccccc1)N1CCCCC1c1cccnc1 (configuration not stated)	i	-3.2	-2.47	i	i	i
CC(=O)C1(c2ccccc2)CCNCC1	i	14.5*	0.67	i	i	i
CSc1ccc(CN2CCN(Cc3ccccc3Cl)CC2)cc1	i	-7.1	-4.92*	i	i	i
Fc1ccccc1CCNCc1cccc2ccccc12	i	8.6	-11.8*	i	i	i
Cc1ccc(C[n+]2c(-c3ccc(C)cc3)cc(-c3ccc(C)cc3)cc2-c2ccc(C)cc2)cc1	i	nt	-14.3*	8.72*	i	100*
COCCO[C@H]1CC[C@@]2(C)C(=CCC3C2CC[C@@]2(C)C3CC[C@]2(C)O)C1 (some centres not stated)	i	nt	nt	nt	nt	nt
COc1cccc(CCNCc2ccc(SC)cc2)c1	i	0.1	-7.53*	i	i	i
